Screens deposited in PubChem BioAssay by several laboratories.
MITF act: increases MITF-driven TRPM1 promoter luciferase signal; SK-MEL-5 TRPM1-promoter luciferase, 24 h; % of positive control, neutral wells = 0; activation, % at 12.5 µM; hit rate 0.75% among 300,000; AID 588334;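 active means mean activation of at least 80% with every replicate also reaching 80%; inconclusive means mean reaches 80% but some replicate falls short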;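 further: 0% = neutral control wells and 100% = parthenolide positive control wells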
Wnt bcat act: Wnt/beta-catenin pathway activation; Wnt/beta-catenin reporter cell assay, activator, plate reader; hit rate 1.2% among 300,000; activation, % at 9.35 µM; in the data active means activation above about 30%, passing the limit was not always enough; inconclusive means no clear call, values can overlap the other calls;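 further: 0% = neutral control wells and 100% = positive control wells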
FXN GAA850 act: activators of GAA850 frataxin (FXN) promoter; activation, % at 6 µM; AID 540364; hit rate 0.56% among 360,000; HEK293 lucGAA850 FXN promoter luciferase reporter, 24 h; percent of 10 µM SAHA response;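 active means activation above the average of all compounds screened plus 3 SD, cutoff fixed separately per campaign, cut at about 7.5% in these data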;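 further: 0% = DMSO wells and 100% = 10 µM SAHA wells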
AHR activator: activates the human aryl hydrocarbon receptor | P35869 | AHR-responsive luciferase reporter cells, luminescence | activation, % at 5 µM | hit rate 2.5% among 320,000; in the data active means activation above about 47%;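 further: 0% = vehicle wells and 100% = reference agonist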
Target sequence (P35869 whole entry, looked up): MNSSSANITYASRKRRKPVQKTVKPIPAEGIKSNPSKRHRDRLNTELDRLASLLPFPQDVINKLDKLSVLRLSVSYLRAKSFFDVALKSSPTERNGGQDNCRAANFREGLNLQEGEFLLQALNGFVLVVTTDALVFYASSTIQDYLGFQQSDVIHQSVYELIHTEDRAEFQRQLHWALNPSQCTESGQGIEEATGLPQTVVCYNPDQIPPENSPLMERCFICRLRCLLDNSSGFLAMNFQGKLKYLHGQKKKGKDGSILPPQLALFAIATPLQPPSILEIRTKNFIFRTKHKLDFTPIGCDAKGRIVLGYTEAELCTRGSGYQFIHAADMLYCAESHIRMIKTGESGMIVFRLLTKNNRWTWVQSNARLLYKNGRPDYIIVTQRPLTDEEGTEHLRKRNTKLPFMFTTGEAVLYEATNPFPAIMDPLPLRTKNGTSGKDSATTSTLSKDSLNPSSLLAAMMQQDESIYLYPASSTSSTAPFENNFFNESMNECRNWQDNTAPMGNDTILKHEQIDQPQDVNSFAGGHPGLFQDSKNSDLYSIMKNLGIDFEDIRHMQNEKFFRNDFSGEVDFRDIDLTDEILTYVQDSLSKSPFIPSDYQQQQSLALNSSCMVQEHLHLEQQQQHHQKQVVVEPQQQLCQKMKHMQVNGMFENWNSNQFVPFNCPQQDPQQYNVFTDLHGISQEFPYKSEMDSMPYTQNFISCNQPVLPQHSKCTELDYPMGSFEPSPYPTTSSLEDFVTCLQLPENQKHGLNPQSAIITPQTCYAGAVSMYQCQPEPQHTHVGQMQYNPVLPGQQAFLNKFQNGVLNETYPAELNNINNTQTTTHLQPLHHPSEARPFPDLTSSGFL
esBAF inh: inhibitors of esBAF chromatin remodeling in mouse ES cells; Bmi1-luciferase knock-in reporter, 24 h; 100% = twice the neutral-well signal; reporter increase, % at 12.5 µM; hit rate 2% among 350,000; in the data active means activation above about 40%; inconclusive means no clear call, values can overlap the other calls;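 further: 0% = median of the plate's neutral control wells and 100% = double that signal; a rise in the Bmi1 reporter signal indicates esBAF inhibition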
Active calls of the source: *; ? = inconclusive; / = no result shown. Shown are actives, neighbours in structure and some others; about 4.2% of the full set was active somewhere.

SMILES	MITF act	Wnt bcat act	FXN GAA850 act	AHR activator	esBAF inh
Cc1nn(-c2nc3ccccc3[nH]2)c(N)c1-c1ccccc1	68.5	54.8*	5.2	6.9	/
CC(=O)C1=C(C)NC(SCC(=O)c2ccc(F)cc2)=C(C#N)C1c1ccco1 (configuration not stated)	-4.8	/	-0.1	64.1*	12.9
CCOc1ccc(NC(=O)c2cc([N+](=O)[O-])ccc2N2CCOCC2)cc1	0.5	-4.7	-1.1	74.2*	5.6
Cc1noc(C)c1-c1ccc(C(=O)NC2CCCCC2)c2occc12	/	24.4	2.8	/	52.9*
Cc1cccc(-c2cc(N)n(-c3ccccc3)n2)c1	86.8*	-1.4	3.4	/	53.9*
Cc1ccc(O)c(O)c1	/	/	/	0.4	/
O=C(NC[C@@H]1[C@@H](c2ccccc2)[C@@H](CO)N1C(=O)C1CCC1)NC1CCCC1	/	/	/	/	1.8
COc1cccc(-c2ccc3c(c2)[C@@H]2[C@@H](CCN2C(=O)c2ccccn2)[C@H](CO)N3)c1	/	/	/	/	30.1
CCCc1nn(C)c(C(=O)Nc2cccc(C)c2)c1Cl	46.5	-0.9	3.5	24.6	/
COc1ccc(-c2csc(NC(=O)c3ccco3)n2)cc1	83.5*	18.0	1.1	-2.0	64.5*
CC(C)c1ccc2c(c1)C(c1ccc(N3CCOCC3)cc1)=NNC(c1cccs1)=N2	/	12.1	5.4	3.4	65.2*
C=C(C)C1CC=C(C)/C(=N/NC(=O)c2cccs2)C1 (configuration not stated)	98.1*	26.8	4.7	37.9	42.5*
C=C(C)C1CC=C(C)C(=NNC(=O)c2ccncc2)C1 (configuration not stated)	-3.9	-0.9	-0.7	/	0.8
N#C/C(=C\c1ccc(-c2nc3ccccc3s2)o1)C(N)=O	/	44.0*	4.3	41.5	/
O=C1C(C=NCCCn2ccnc2)=C(O)c2ccccc21	-5.2	-2.8	3.0	47.6*	52.9*
COc1cccc(-c2ccc3nccn3c2)c1	/	-2.9	2.3	/	49.4*
NC(=O)N/N=C\c1cc(Br)ccc1O	3.0	-4.1	-0.7	27.9	/
CC(=O)c1ccc(NC(=S)N2CCC(Cc3ccccc3)CC2)cc1	8.5	40.5*	0.5	-0.2	/
O=C(Nc1nnc(Cc2ccccc2)s1)c1cccnc1	12.0	4.8	-1.6	4.6	/
COc1cc(Cl)c(C)cc1NC(=O)c1ccc2c(c1)OCO2	/	1.5	4.4	73.5*	46.1*
CC(=O)N1[C@H](CO)[C@@H](c2ccccc2)[C@@H]1CNC(=O)CN1CCOCC1	/	/	/	/	4.5
O=C(Nc1ccc2nc3ccccc3nc2c1)c1ccc(Br)cc1	22.5	/	5.8	-0.8	17.4
NS(=O)(=O)c1ccc(CCNC(=O)CSc2nc3ccsc3c(=O)n2Cc2ccccn2)cc1	/	35.8*	0.3	/	20.4
COc1ccc(/C=C2/CCc3ccccc3C2=O)cc1OC	19.0	50.1*	6.9	3.7	17.7
C[C@@H]1CN([C@H](C)CO)C(=O)c2cc(NC(=O)c3ccncc3)ccc2O[C@@H]1CN(C)C	/	/	/	/	0.4
SMILES	MITF act	Wnt bcat act	FXN GAA850 act	AHR activator	esBAF inh
CC(=O)c1cccc(NC(=O)c2noc3c2CCc2ccccc2-3)c1	?	32.9*	6.0	-5.0	17.5
C[C@@H]1CN([C@@H](C)CO)C(=O)c2cc(NS(=O)(=O)c3ccc(Cl)cc3)ccc2O[C@H]1CN(C)Cc1ccc2c(c1)OCO2	/	/	/	/	-1.4
Cc1cc(C)[n+]2[nH]c(N)c(N=Nc3ccccc3)c2n1	/	11.5	3.3	69.9*	/
O=C(NNC(=S)NC(=O)c1sc2ccccc2c1Cl)c1ccc(Cl)cc1	-29.5	/	1.6	109.6*	15.8
O=C(Cc1ccccn1)NCC[C@@H]1CC[C@@H](NC(=O)Nc2ccc(Cl)cc2)[C@@H](CO)O1	/	/	/	/	-3.8
COc1cc(C#Cc2c(-c3cncn3C)n(C)c3ccc(-c4ccc(CN5CCOCC5)cc4)cc23)cc(OC)c1	28.0	4.8	0.7	18.0	21.5
O=C(N[C@@H]1C=C[C@H](CC(=O)N2CCOCC2)O[C@@H]1CO)c1ccccn1	/	/	/	/	2.8
O=C(Cc1ccccn1)NCC[C@@H]1CC[C@H](NC(=O)Nc2ccc(Cl)cc2)[C@H](CO)O1	/	/	/	/	-4.9
O=C(C[C@H]1C[C@@H]2c3cc(NC(=O)NC4CCCC4)ccc3O[C@@H]2[C@H](CO)O1)NCc1cc(F)ccc1F	/	/	/	/	2.3
